Screens deposited in PubChem BioAssay by Broad Institute.
The list is not random: actives were taken first. Their share in the collection is about 2.2%.
MITF TRPM1 inh – MITF TRPM1 promoter inhibition in SK-MEL-5 cells; SK-MEL-5 TRPM1 promoter luciferase, 24 h; inhibition, % at 12.5 µM; 0.83% of 330,000 active;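 active = mean inhibition across replicates of 60% or more, whatever share of single replicates reaches that level; inconclusive = some that reach 60%, reason not given; inactive = mean inhibition across replicates below 60%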
PAX8 reporter – PAX8 transcriptional activity inhibition | RMG-I TPO-luciferase reporter, SteadyGlo, 24 h | inhibition, % at 12.6 µM | 1.2% of 360,000 active | AID 652154;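 active = mean replicate inhibition at least 60% with every replicate also reaching 60%; inconclusive = only one of the two criteria is met; inactive = mean below 60% and not all replicates reaching 60%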;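 note: luciferase light reporting Pax8 driven TPO promoter activity; plate controls were median of neutral control wells for no effect and mitoxantrone controls for full effect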
EWS-Fli block – inhibitors of EWS/Fli oncoprotein transcriptional activity; AID 651661; inhibition, % at 12.6 µM; A673 NR0B1-luciferase reporter, viability-normalised; 0.67% of 350,000 active;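 active = mean inhibition of at least 50% after viability correction, with every replicate also passing that limit; inconclusive = mean reaches 50% but only one of two replicates passes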;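 note: firefly luciferase signal divided by Alamar Blue viability fluorescence both relative to DMSO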
LGR2 antag – Drosophila LGR2 receptor signaling inhibition | HEK293 LGR2, CRE-luciferase, bursicon-stimulated, 4 h | inhibition, % at 9.99 µM | 0.35% of 380,000 active;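 active = drop in luminescence signal, shown as inhibition above about 50% in the replicate tests, limit read from the data, passing the limit was not always enough; inconclusive = probably only some replicates passing the limit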;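 note: agonist challenge used bursicon conditioned medium at about half maximal strength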
Shn3 3UTR inh – inhibitors of Schnurri-3 3'UTR reporter in osteoblasts | AID 588674 | inhibition, % at 12.5 µM | 0.52% of 360,000 active | Clone20 osteoblast Shn3 3'UTR firefly luciferase, 24 h;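 active = mean inhibition of at least 75% with every replicate also reaching 75%; inconclusive = mean inhibition at least 75% but some replicate below; inactive = mean inhibition below 75%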;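 note: 0% = median of neutral control wells and 100% = pilot-screen positive control compound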
EBV LMP1 NFkB – reduces LMP1-driven NF-kappaB luciferase signal; 0.69% of 350,000 active; inhibition, % at 12.5 µM; LMP1-induced NF-kappaB luciferase reporter cells, luminescence; in the data active = inhibition above about 41%; inconclusive = no clear call, values can overlap the other calls;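 note: 0% = neutral control wells and 100% = reference inhibitor control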
* marks the source's active call; other numbers are inactive results; u = inconclusive; x = no result given.

SMILES | MITF TRPM1 inh | PAX8 reporter | EWS-Fli block | LGR2 antag | Shn3 3UTR inh | EBV LMP1 NFkB
COc1ccc([N+](=O)[O-])c(S(=O)(=O)c2ccc(Cl)cc2)n1 | 70.6* | 82.1* | 20.1 | 96.9* | 94.2* | 61.9*
O=C(N/N=C/c1cccnc1)c1cccc(Cl)c1 | -3.2 | -10.7 | 4.6 | -40.1 | -4.4 | -1.6
C[C@H](CO)N1C[C@H](C)[C@@H](CN(C)C(=O)Nc2ccccc2)Oc2ccc(NC(=O)Nc3cccc4ccccc34)cc2CC1=O | x | 13.0 | 7.6 | 7.3 | x | x
COc1cc(/C=C2\SC(=S)N(CCC(=O)N3CCCCC3)C2=O)cc(OC)c1OC | 13.1 | 100.0* | 3.7 | 41.7 | -10.1 | 7.0
O=C(CN1C(=O)c2ccccc2S1(=O)=O)c1ccccc1Cl | 77.6* | 89.8* | 82.3* | 96.3* | 63.0 | 67.3*
CC(C)c1nnc(NC(=O)c2nc(S(=O)(=O)Cc3ccc(F)cc3)ncc2Cl)s1 | 75.2* | 15.6 | x | -9.1 | 98.4* | 85.2*
Cc1cccc2c(CC(=O)Nc3ccccc3)noc12 | -0.9 | 64.5* | -5.0 | -4.8 | -7.5 | -1.4
Cc1ccc(-c2nn(-c3ccccc3)cc2CO)cc1 | -63.2 | -142.8 | -90.1 | -38.7 | -52.6 | 0.2
O=C1Nc2cc(C(=O)N3CCc4ccccc4C3)ccc2S/C1=C\c1ccccc1 | -9.8 | 3.9 | x | -16.5 | -0.8 | 6.3
C[C@H]1CN([C@@H](C)CO)S(=O)(=O)c2ccc(C#Cc3ccccc3F)cc2O[C@H]1CN(C)C(=O)c1ccc2c(c1)OCO2 | x | 89.8* | 22.2 | 9.6 | x | x
N#Cc1c(NCCN)nc(-c2ccco2)c2c1CCCC2 | -2.9 | x | x | x | 10.4 | 78.2*
C[C@@H]1CN([C@H](C)CO)C(=O)c2cc(NC(=O)Nc3ccc(F)cc3)ccc2O[C@H]1CN(C)Cc1ccc(C(F)(F)F)cc1 | x | 68.1* | 7.7 | -0.7 | x | x
Cc1ccc(Cl)cc1N1CCN(C(=O)c2noc(C)c2[N+](=O)[O-])CC1 | 8.6 | 105.3* | 70.3* | 9.5 | -35.0 | -10.8
Cc1noc(C)c1COC(=O)[C@@H](NC(=O)c1ccccc1)C(C)C | 1.6 | 68.5* | -3.5 | -0.6 | u | 7.2
C[C@H]1CCCCO[C@H](CN(C)C(=O)Nc2cccc3ccccc23)[C@@H](C)CN([C@@H](C)CO)C(=O)c2cc(NC(=O)C3CCCCC3)ccc2O1 | x | 55.7 | 10.2 | -3.7 | x | x
Cc1c2cnn(CC(=O)N3CCOCC3)c(=O)c2c(C)n1Cc1ccc(F)cc1 | x | -1.1 | -1.9 | 6.3 | -3.6 | x
COC(=O)c1c(NC(=O)C(Cl)Cl)sc2c1C(C(=O)OC)CC2 (configuration not stated) | u | 63.7* | 37.9 | 11.0 | -7.4 | -26.9
Cc1ccc(S(=O)(=O)Nc2ccc3c(c2)C(=O)N([C@@H](C)CO)C[C@H](C)[C@H](CN(C)S(=O)(=O)c2cccs2)O3)cc1 | x | x | 3.8 | -9.5 | x | x
CO[C@H]1CN(C)C(=O)c2ccc(NC(=O)Nc3cccc(Cl)c3)cc2OC[C@@H](C)N(C(=O)Nc2c(C)noc2C)C[C@@H]1C | x | 29.5 | -17.7 | 3.6 | x | x
CO[C@H]1CN(C)C(=O)c2cc(NC(=O)C3CC3)ccc2OC[C@H](C)N(C(=O)c2ccccn2)C[C@@H]1C | x | x | -6.3 | 6.4 | x | x
CCCC(=NCCc1c(C)[nH]c2ccccc12)C1=C(O)CC(c2ccccc2)CC1=O (configuration not stated) | 1.3 | x | x | -23.3 | -5.9 | 6.1
COc1ccc2c3c([nH]c2c1)[C@@H](CO)N(S(C)(=O)=O)CC31CN(C(=O)c2ccncc2)C1 | x | x | 27.4 | -10.7 | x | x
C[C@H]1CN([C@@H](C)CO)C(=O)c2cccc(NC(=O)Nc3cccc4ccccc34)c2O[C@H]1CN(C)CC1CC1 | x | 89.6* | -2.8 | 12.3 | x | x
C[C@@H]1CN([C@@H](C)CO)C(=O)c2cc(C#CC3(O)CCCC3)cnc2O[C@@H]1CN(C)C(=O)C1CC1 | x | x | -9.1 | 0.5 | x | x
COc1cc(C2c3[nH]c4ccccc4c3CC3COC(=O)N32)cc(OC)c1O (configuration not stated) | 8.4 | x | 64.4* | -3.3 | 2.1 | -3.5
SMILES | MITF TRPM1 inh | PAX8 reporter | EWS-Fli block | LGR2 antag | Shn3 3UTR inh | EBV LMP1 NFkB
CS(=O)(=O)c1ccc(C(=O)NCCN2C(=O)S/C(=C\c3cccnc3)C2=O)cc1[N+](=O)[O-] | 69.5* | 30.4 | 63.9* | 68.7* | 40.5 | -9.1
CCCN1CCC(NCc2cn(C)nc2-c2ccc(Oc3ccccc3)cc2)CC1 | 85.8* | 8.4 | 4.3 | -3.8 | -7.3 | -38.8
CN(C)NC1=CC(=[N+]2CCCC2)CC(C)(C)C1 | -4.0 | 5.3 | 12.2 | 6.6 | 16.4 | -1.1
Cc1ccc(-n2nc3c(N4CCC(C(=O)N5CCN(C)CC5)CC4)nnc(C)c3c2C)cc1 | -7.0 | 11.7 | x | -0.9 | 3.0 | -10.9
N#C[C@@H]1[C@@H](c2ccc(-c3ccncc3)cc2)[C@@H](CO)N1C(=O)C1CCOCC1 | x | -16.6 | 5.2 | -9.2 | x | x
CN1C(=O)c2cc(NS(C)(=O)=O)ccc2OC[C@@H]2O[C@H](CC(=O)NCc3ccccc3)CC[C@H]21 | x | 0.4 | 0.4 | -3.7 | x | x
C[C@H](CO)N1C[C@H](C)[C@H](CN(C)C)Oc2cc(Br)ccc2S1(=O)=O | x | x | -5.6 | -29.7 | x | x
C[C@@H]1CCCCO[C@H](CN(C)C(=O)CCCN(C)C)[C@H](C)CN([C@@H](C)CO)C(=O)c2cc(NS(=O)(=O)c3ccc(F)cc3)ccc2O1 | x | -14.3 | -6.1 | -0.3 | x | x
CCC(=O)NC(c1ccc(OC)cc1)c1cc(Cl)c2cccnc2c1O (configuration not stated) | 50.2 | 29.1 | -12.5 | 10.3 | 60.4 | 37.9
CC(C)(C)c1cc(C(=O)N/N=C/c2ccc(F)cc2)n(-c2ccccc2)n1 | -11.6 | x | -0.8 | -1.4 | 5.1 | -14.9
CC(C)C#Cc1cnc2c(c1)C(=O)N([C@H](C)CO)C[C@H](C)[C@H](CN(C)C(=O)Nc1cccc(F)c1)O2 | x | 10.7 | -15.2 | -41.7 | x | x
COc1ccc2c3c([nH]c2c1)[C@@H](CO)N(C(=O)Nc1ccc(F)cc1)CC31CN(C(=O)c2ccccc2F)C1 | x | 43.1 | -10.2 | -5.0 | x | x
CC(C)Oc1ccccc1C1CC(=O)Nc2cc3c(cc21)OCO3 (configuration not stated) | 37.0 | 68.3* | x | x | 68.7 | 5.6
CCOc1ccc(CNC(=O)C2CCN(c3nnc(C)c4c(C)n(-c5ccc(C)cc5)nc34)CC2)cc1 | 95.0* | -7.0 | x | -18.6 | 61.1 | -5.7
CC(C)N(CCC(=O)c1ccc2ccccc2c1)Cc1ccccc1 | -0.1 | 38.7 | 22.0 | -4.5 | 93.9* | 7.1
O=C(O)CCCc1ccc2c(c1)CCc1ccccc1-2 | 87.5* | -34.4 | 63.0* | -21.2 | 15.0 | 24.0
CCC(=O)Nc1ccc2c(c1)C(=O)N(C)C[C@@H](OC)[C@@H](C)CN(Cc1cncnc1)[C@H](C)CO2 | x | x | 8.7 | 5.9 | x | x
C[C@@H]1CN([C@H](C)CO)C(=O)c2cc(NS(=O)(=O)c3ccc(F)cc3)ccc2O[C@@H](C)CCCCO[C@@H]1CN(C)Cc1ccccc1 | x | 106.1* | 29.2 | 24.5 | x | x
O=C(NCc1ccccc1)c1noc2c1CCCCC2 | -105.9 | x | x | x | -62.5 | -34.5
O=C(c1ccc(Cl)cc1)N1CCCCC(Sc2nnc(-c3ccc4c(c3)OCO4)o2)C1=O (configuration not stated) | 80.3* | 70.1* | x | x | 70.0 | 74.8*
